High-throughput results from PubChem.
HCMV inh = inhibitors of human cytomegalovirus | HFF cells, HCMV-luciferase reporter, 72 h; stronger effect = lower value | activity change, negative = inhibition, % at 57.5 µM | actives 4.5% (n = 410,000); in the data active = activity change below about -60%; inconclusive = no clear call, values can overlap the other calls; inactive = above about -39%
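HFF cells seeded 16 h at 37C, treated with compounds, infected with luciferase-reporter HCMV at MOI 1 PFU/cell; luciferase read at 72 h post infection, normalized to buffer-only and Salinomycin controls.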
Vaccinia mCherry = vaccinia inhibition (mCherry reporter) | Potency, µM (titrated, usually from 36.5 µM), inactives show at the highest dose activity change, negative = inhibition, most hits filed as inhibitors | Vaccinia virus mCherry reporter infection, fluorescence | actives 0.63% (n = 310,000); calls by dose curve; tested in A549 cells; note: potency is the fitted concentration of half-maximal effect; nearly all actives have a fitted effect of over 35% in size
HCV inh = blocks hepatitis C virus. Huh7.5.1 HCVcc-Cre infection, luciferase reporter, 44 h. Potency, µM (doses to about 41.8 µM), without a hit: at the highest dose activity change, negative = inhibition, most hits filed as inhibitors. actives 3.4% (n = 340,000); note: potency is the fitted concentration of half-maximal effect
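Reporter virus HCVcc-Cre (~0.5 moi) infects cells exposed to compound; seeding density 1,000 cells/well with 4 h settling beforehand. Luminescence, 15 sec read, taken 44 h post-infection following a 15 min RT substrate incubation.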
VACV Venus inh = vaccinia inhibition (Venus reporter); actives 0.46% (n = 330,000); Potency, µM (doses to about 36.5 µM), inactives show at the highest dose activity change, negative = inhibition, usual class: inhibitors; Vaccinia virus Venus reporter expression, fluorescence; calls by dose curve; tested in A549 cells; note: potency is the fitted concentration of half-maximal effect; nearly all actives have a fitted effect of over 30% in size
FMDV antiviral = blocks foot and mouth disease virus; actives 1.2% (n = 410,000); AID 1159524; FMDV antiviral cell-based qHTS; Potency, µM (top dose mostly 57.9 µM), inactives show top-dose activity change, negative = inhibition, most hits filed as inhibitors; calls by dose curve; tested in HEK293T cells; note: read-out not given here; potency is the fitted concentration of half-maximal effect; nearly all actives have a fitted effect of over 45% in size
Giardia FBPA inh = Giardia lamblia aldolase inhibition; purified Giardia FBPA; Potency, µM (top dose mostly 59.6 µM), inactives show at the highest dose activity, negative = inhibition, actives largely listed as inhibitors; actives 0.71% (n = 290,000); AID 2451; note: potency is the fitted concentration of half-maximal effect; nearly all actives have a fitted effect of over 55% in size
Target sequence (A8B2U2 whole entry, looked up): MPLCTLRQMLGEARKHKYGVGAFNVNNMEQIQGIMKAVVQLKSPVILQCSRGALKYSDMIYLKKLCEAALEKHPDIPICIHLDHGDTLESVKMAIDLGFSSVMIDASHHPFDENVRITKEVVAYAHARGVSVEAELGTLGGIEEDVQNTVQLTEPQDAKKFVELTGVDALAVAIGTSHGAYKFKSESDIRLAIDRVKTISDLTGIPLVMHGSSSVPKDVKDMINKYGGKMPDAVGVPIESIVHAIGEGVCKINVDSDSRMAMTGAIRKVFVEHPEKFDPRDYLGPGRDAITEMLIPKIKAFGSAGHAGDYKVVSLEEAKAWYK
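40 nM FBPA preincubated 10 min at RT with compound (up to 57.5 uM final), then substrate plus GAPDH/TPI/NAD/arsenate coupling and diaphorase/resazurin added. Fluorescence read after 20 min at RT, 525/598 nm.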
* = called active by the depositor; i = inactive; ? = inconclusive; / = no result given; ! = not active in a repeat; [ ] = remark or other dose. In the library only some 7.5% were active in any assay of this set; here they are far more common. Unless noted, calls come from the whole dose curve; as a rule, active = well fitted curve in the direction sought with a large enough effect; inconclusive = small, poorly fitted or top-dose-only effect, or another doubt; inactive = no such curve, though single readings can be large; an effect the other way counts as inactive or inconclusive. % is set by controls: 0 for no effect and ±100 for the full control effect.

SMILES	HCMV inh	Vaccinia mCherry	HCV inh	VACV Venus inh	FMDV antiviral	Giardia FBPA inh
COc1ccc(Cc2nc(-c3ccc(-n4cccc4)cc3)no2)cc1OC	?	-20%	10µM*	-21%	?	-6%
COc1cc(CN(C)CCc2ccccc2)ccc1OCc1ccccc1	-32	/	3.5µM*	/	-21%	0%
CC[C@@H](C)[C@H](NC(=O)OC(C)(C)C)c1nnc(S(=O)(=O)Cc2cc(C)ccc2C)o1	1	/	-14%	?	-28%	-8%
COc1ccc(/C=N/NC(=O)c2ccc(NC(C)=O)cc2)cc1COc1ccc(F)cc1F	-24	/	-16%	/	?	12%
COc1ccc(S(=O)(=O)N(CC(=O)Nc2ccc(S(=O)(=O)N3CCOCC3)cc2)c2ccccc2)cc1	-85*	-6%	5.6µM*	-17%	-24%	6%
O=C(Nc1cccc(C(=O)O)c1)/C(=C\c1ccccc1Cl)NC(=O)c1ccco1	40	-13%	-11%	-8%	-12%	/
COc1ccccc1-n1c(/C=C/c2ccccn2)nc2ccccc2c1=O	-101*	?	?	?	?	-2%
NNc1ncnc2sc3c(c12)CCC3	-25	i	?	-4%	-26%	?
Cc1ccc(Cn2c(NCCc3ccccc3)nc3c2c(=O)n(C)c(=O)n3C)cc1	-69*	?	4µM*	?	16µM*	-20%
C#CCOCCOCCOCCNc1nc(N2CCN(C(=O)CCCCCCCCCCNC(=O)[C@@H](CCSC)n3cc(CCO)nn3)CC2)nc(N2CCN(C(=O)CCCCCCCCCCNC(=O)[C@H](CO)n3cc(CCCCCN)nn3)CC2)n1	/	i	?	?	-24%	/
COc1cc(NC(=O)c2cccc(Cl)c2)c(OC)cc1NC(=O)CN1CCCCC1	?	?	35µM*	-26%	-20%	4%
O=C(Nc1ccc2c(c1)CCCN2C(=O)c1ccccc1)c1ccccc1	-19	-3%	?	-27%	-18%	1%
O=C(C[N+]12CCCc3cccc(c31)CCC2)c1ccc(Cl)c2ccccc12	/	-12%	/	-4%	/	/
CCOC(=O)c1cc(CC)sc1NC(=O)c1ccc2c(c1)OCCO2	12	-25%	?	-11%	-16%	0%
Nc1nc(-c2ccc(Oc3ccccc3)cc2)cs1	25	/	10µM*	/	22%	6%
C[C@H](CO)N1C[C@H](C)[C@@H](CN(C)C)Oc2c(NC(=O)C3CC3)cccc2C1=O	-22	i	3.2µM*	-2%	28%	/
Cc1ccc(N2C(=O)CC(NNc3nc4ccccc4s3)C2=O)cc1C (stereo not given)	-79*	-21%	29%	-5%	-19%	-3%
C=CCC[C@H](Cc1ccc(F)cc1)C(=O)OC[C@@H](NC(=O)[C@@H](CC=C)CC(=O)N(CCO)Cc1ccccc1)C(C)(C)C	11	?	3.2µM*	13µM*	?	/
COc1ccccc1-c1nc2ccccc2nc1-c1ccccc1	-63*	/	-19%	/	0%	-2%
COc1ccc(CN2CCOc3ccc(CN4CCCCC4CO)cc3C2)c(OC)c1 (stereo not given)	/	-5%	/	-3%	-2%	/
CCOc1ccc(C2C(C(N)=O)=C(C)Nc3nc(SCc4ccccc4F)nn32)cc1 (stereo not given)	-22	-11%	/	7%	-16%	/
O=C(NCCc1c[nH]c2ccccc12)C(=O)NCC(c1cccnc1)N1CCN(c2ccccc2)CC1 (stereo not given)	?	16µM*	10µM*	?	?	2%
Cc1ccc2c(c1)C(=O)C(=O)N2Cc1ccc(C(F)(F)F)cc1	?	-19%	?	?	-22%	/
O=C(/C=C\Nc1ccc2c(c1)OCO2)c1cccs1	-12	-20%	6%	-16%	10µM*	-8%
CCCCCN1C(C(=O)c2ccccc2)=C(NC(=O)c2ccc(C)cc2)c2ccccc2S1(=O)=O	-40	-16%	/	-6%	-5%	/
SMILES	HCMV inh	Vaccinia mCherry	HCV inh	VACV Venus inh	FMDV antiviral	Giardia FBPA inh
Brc1ccc(/C=N/Nc2nc3ccccc3o2)cc1	-9	/	-15%	/	54%	-15%
COc1cccc(NC(=O)c2ccc(S(=O)(=O)NCc3cccnc3)cc2)c1	-61*	-25%	10µM*	-14%	0%	/
CC(NCc1ccc(OCC(N)=O)cc1)C12CC3CC(CC(C3)C1)C2 (stereo not given)	-13	-24%	-20%	-14%	-2%	?
Cn1c(CN2CCCCC2)nc2cc(NC(=O)c3ccc(Cl)cc3)ccc21	-67*	?	4µM*	-24%	18µM*!	7%
CCN1CCN(c2cc(C)c3cc(NC(=O)/C=C/c4ccc(OCCC(C)C)cc4)ccc3n2)CC1	-79*	0%[7.34 µM]	/	-5%[7.34 µM]	?	/
Cc1noc(/C=C/c2ccccn2)c1[N+](=O)[O-]	-102*	-15%	-6%	-11%	-26%	12%
Fc1ccc(-n2nnnc2-c2ccccc2Cl)cc1	-67*	-1%	21%	-4%	-7%	-15%
COc1ccc2c(c1)[C@@H](NC(C)=O)[C@H](C)[C@@H](c1ccccc1)N2C(C)=O	-5	/	/	/	/	/
Clc1ccc(C[n+]2cc(-c3ccccc3)n3c2CCC3)cc1Cl	-72*	i	-21%	-10%	0%	1%
COc1cc(OC)cc(C(=O)NC(C(=O)Nc2ccc3c(c2)CCC3)C(C)C)c1 (stereo not given)	26	/	?	/	7%	/
CCCCN(C)CCNC(=O)c1cc(-c2ccc(Cl)s2)nc2ccccc12	-101*	-28%	/	-21%	-23%	/
COc1ccc(CNC(=O)c2sc(=O)n(Cc3ccccc3C)c2C)cc1	-36	14%	/	-9%	-14%	/
CN(Cc1cnc2nc(N)nc(N)c2n1)c1ccc(C(=O)N[C@H](CCC(=O)O)C(=O)O)cc1	/	/	/	/	/	6%[21.7 µM]
C(=N\Nc1ncnc2sc3c(c12)CCC3)/c1cccs1	-102*	/	/	/	/	2%
O=C(CSc1nc2ccc(Cl)cc2[nH]1)N1CCN(C(=O)c2ccco2)CC1	-65*	-13%	-15%	-3%	-13%	-5%
CCCCNC(=O)NS(=O)(=O)c1ccc(NC(=O)C(NC(N)=O)C(C)CC)cc1 (stereo not given)	29	i	6%	1%	22%	3%
COc1ccc(CNS(=O)(=O)c2ccc3c(c2)N(C(C)=O)CC(C)S3)cc1 (stereo not given)	-91*	0%	?	-15%	?	/
CCOC(=O)C1=C(c2ccccc2)c2ccc(OC)cc2N(S(=O)(=O)C(F)(F)F)C1C(=O)OCC (stereo not given)	-2	-2%	2µM*	-24%	?	-9%
Cc1ccc(C(=O)OCC(=O)N2CCc3ccccc32)cc1	-8	-14%	14%	4%	79%	/
O=C(CN1C(=O)c2ccccc2S1(=O)=O)Nc1ccccc1C(=O)NCc1ccco1	42	/	7%	25%	-8%	2%
